# Data from PubChem BioAssay AID720517 (National Center for Advancing Translational Sciences (NCATS), 2013).
# Records with an inconclusive call do not appear. A number with no mark means an inactive call. Active and inactive are the calls of the source. The call rests on the fitted dose curve; in most records, active means well fitted activation curve with a large enough effect; inconclusive means small, poorly fitted or top-dose-only effect; inactive means flat fitted curve, though single readings scatter.
# Assay: qHTS for Inhibitors of Cell Surface uPA Generation: FP59 Counterscreen for Cherry-picked Compounds; on activity (protection from FP59): 0% is about no effect
# Settings: FP59 anthrax toxin cytotoxicity counterscreen, cells; series mostly up to 115 µM; activity (protection from FP59): at the top concentration
# Potency means the concentration at half of the fitted maximal effect.
Compound,activity (protection from FP59) [%],Potency
OCC1CCCCN1CC(O)COC(c1ccc(F)cc1)c1ccc(F)cc1 (centres undefined),-1.2,–
N#Cc1ccccc1Sc1ccccc1C(=O)Nc1ccc(Br)cc1,5.57,–
O=[N+]([O-])c1ccc(C[n+]2cccc(O)c2)cc1,-1.21,–
NC(=O)c1ccccc1NC(=O)CC12CC3CC(CC(C3)C1)C2,-1.32,–
COc1ccc(-c2cc(-c3ccccc3)nc3ncnn23)cc1,-1.42,–
Cc1ccc(S(=O)(=O)N2CCC(C(=O)OC(C)C(=O)NC3CCCCC3C)CC2)cc1 (centres undefined),-0.445,–
COc1ccccc1NC(=O)COc1ccc(C(=O)NCc2ccccc2)cc1OC,0.667,–
Cc1cccc(N2C(=O)N3[C@H](c4ccc(F)cc4)[C@@H]4C(=O)N(C5CCCCC5)C(=O)[C@@H]4[C@]3(Cc3ccc(Cl)cc3)C2=O)c1,-1.01,–
Cc1cccc(C(=O)Nc2cc(=O)n(C)c(=O)n2C)c1,-0.469,–
COc1ccc2nc(SC(C)C(=O)NC3(C#N)CCCCC3)[nH]c2c1 (centres undefined),-1.27,–
CCCCNC(=O)c1cc2c(-c3ccc(Cl)cc3)nn(C)c2s1,-1.37,–
CC1(CC(=O)N/N=C/c2cc(Br)c(O)cc2O)OCCO1,1.07,–
C[C@@]12C(=O)N(CC3CCCO3)CC(=O)N1[C@H]1c3cc(Cl)ccc3OC[C@@H]1[C@@H]2c1ccccc1 (some centres undefined),4.34,–
NC(=O)CC[C@H](NC(=O)c1ccc(F)cc1)C(=O)OCC(=O)Nc1c(F)c(F)c(F)c(F)c1F,-1.38,–
O=C(NCc1ccccn1)C1CCN(C(=O)c2cc3sccc3n2Cc2ccc(F)cc2)CC1,-1.21,–
Cc1ccc(NC(=O)c2ccc(=O)[nH]n2)cc1S(=O)(=O)Nc1ccccc1Cl,-1.47,–
COc1ccccc1C(=O)NCCC(=O)NCC(c1ccc(F)cc1)N1CCOCC1 (centres undefined),-1.32,–
CNC(=S)N1C2CCCC1CC(NC(=O)c1ccc(F)cc1)C2 (centres undefined),-1.37,–
Cc1ccc(S(=O)(=O)NC(=O)Nc2nccs2)cc1,-1.39,–
Cn1c(SCC(=O)NNC(=O)c2ccc(Br)cc2)nnc1-c1cccnc1,-1.37,–

Compound,activity (protection from FP59) [%],Potency
CC(=O)Oc1ccccc1C(=O)Nc1ccccc1C(=O)N1CCCC1,-1.41,–
CCc1ccccc1N(CC(=O)N1CCCC1)S(C)(=O)=O,0.233,–
COc1ccc(C(CNC(=O)C(C)Oc2ccc(Br)cc2)N2CCCC2)cc1 (centres undefined),-1.39,–
CS(=O)(=O)c1ccc(Cl)c(NC(=O)COC(=O)CNC(=O)c2cccs2)c1,-1.36,–
C/C(=N\NC(=S)NC(C)C)c1ccc(Cl)s1,0.058,–
Cc1ccc(C)c(N2N=C(C(=O)N(CC(C)C)c3c(N)n(Cc4ccccc4)c(=O)[nH]c3=O)CCC2=O)c1,-1.04,–
O=C(NCCCn1ccnc1)C(=O)NCC(c1cccnc1)N1CCN(c2ccc(F)cc2)CC1 (centres undefined),0.365,–
CCOC(=O)c1c(NC(=O)COc2ccccc2C#N)sc2c1CC(C)(C)NC2(C)C,-1.65,–
CSc1nc(-c2ccccc2)nc(C(Cl)Cl)n1,-1.15,–
O=C(OCC(=O)N1CCOCC1)c1c(Cl)ccc(Cl)c1Cl,-1.43,–
CN(C)c1cccc(C(=O)N(C)C2CCCN(Cc3ccccc3F)C2)c1 (centres undefined),–,52.1 µM (active)
Cc1ccc(C(CC(=O)N2CCCC2)c2ccccc2)c(O)c1 (centres undefined),-0.648,–
CC1CCCN(S(=O)(=O)c2cccc([N+](=O)[O-])c2)C1 (centres undefined),-1.5,–
C[C@@H](NC(=O)c1nc[nH]c1C(=O)NCc1ccc(CNC(=O)OC(C)(C)C)cc1)c1ccccc1,–,58.5 µM (active)
COc1cc(CNCc2ccc3c(c2)OCO3)c([N+](=O)[O-])cc1OC,-1.32,–
COc1ccc(C(=O)CC2(C(=O)O)CCCCC2)cc1,-1.5,–
O=C(CSc1ccc(Cl)cc1)Nc1ccc(C2SCCS2)cc1,-1,–
COc1cc(NC(=S)NCCc2ccc(S(N)(=O)=O)cc2)c(OC)cc1Cl,-1.42,–
O=C(O)c1ccc(-c2ccc(/C=C3\NC(=O)N(Cc4ccc(Cl)cc4)C3=O)o2)cc1,-1.13,–
